From PubChem BioAssay AID868 (SRMLSC, 2007)
Hit rate of the full screen: of about 190,000 compounds, about 3,500 (1.8%) were called active. The full list was thinned out, with actives kept by preference. A number with no mark means an inactive call.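 The calls were made as follows: active = inhibition above a set limit, 3 SD over mean compound inhibition (cut at about 8.4% in these data); inactive = the rest.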

assay: RAM signaling blockers in budding yeast – dse1pr::URA3 reporter, 5-FOA selection, primary screen (AID 868);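 also: 0% = DMSO-only wells with no growth and 100% = 10 µM 1-NA-PP1 full growth; inhibition rescues growth on 5-FOA so higher OD means more RAM inhibition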; settings: S. cerevisiae dse1pr::URA3 reporter, 5-FOA growth OD615, 2 d; at 50 µM; active compounds read high; analog-sensitive cbk1-as2 kinase mutant strain

Structure (SMILES) | inhibition
O=C(O)c1n[nH]nc1-c1ccccc1 | 0.27%
CC1CCCCC1NC(=O)COC(=O)Cc1ccc(Br)cc1 (stereo not given) | 1.96%
CN(C)S(=O)(=O)c1ccc(NC(=O)COC(=O)c2n[nH]c3ccccc23)cc1 | 5.03%
Clc1ccccc1CSc1nnc(-c2ccco2)c(-c2ccco2)n1 | 16% (active)
CCOc1ccc2cc(C#N)c(SCC(=O)OC)nc2c1 | 1.88%
CC(=O)c1ccc(N2CCN(C(=O)c3ccc4nc[nH]c4c3)CC2)cc1 | 2.3%
COc1ccc(-n2nc3c(c2NC(=O)Cc2cccc(C)c2)CS(=O)C3)cc1 (stereo not given) | 0.7%
CN(C)c1ccnc(Nc2ccc(F)cc2)c1C#N | 0.51%
O=c1oc(/C=C/c2ccccc2)nc2ccccc12 | 1.38%
COc1ccc(CN(Cc2ccco2)S(=O)(=O)c2ccc(S(=O)(=O)N3CCCC3)cc2)cc1 | 9.77% (active)
CCOc1ncccc1C(=O)OCC(=O)NC1CC1 | -0.99%
COc1cc(N2C(=O)c3ccccc3C2=O)c(Cl)cc1C(=O)OCC(=O)N1CCOCC1 | 0.61%
CCCCNC(=O)c1c[nH]c2ccc(S(=O)(=O)Nc3ccc(OCC)cc3)cc2c1=O | 5.33%
CCOc1ccccc1/C=N/NC(=O)CNC(=O)COc1ccccc1 | 1.01%
COc1ccccc1NC(=O)CN1CCN(S(=O)(=O)c2ccc(Br)cc2)CC1 | 0.23%
COc1ccc(/C=C/C(=O)Nc2ccc3c(c2)OCCO3)cc1OC | 1.12%
Cc1sc2nc(CSCC(=O)Nc3c(Cl)cccc3Cl)[nH]c(=O)c2c1C | 4.58%
Cc1ccccc1CSCCNC(=O)c1ccc(N(C)S(=O)(=O)c2ccccc2)cc1 | 14.2% (active)
Cc1ccc(Cl)cc1N1CCN(C(=O)c2cccc3c(=O)c(C)c(-c4ccccc4)oc23)CC1 | 8.43% (active)
Cc1ccc(C(=O)NC(=S)Nc2ccc(N3CCOCC3)cc2)cc1 | 0.79%
CC12CN(NC(=O)c3ccc(Cl)cc3)C3(C#N)CC1CCC23C (stereo not given) | -0.13%
Cc1ccc(NC(=O)Cn2cccc2C2=NC(c3ccccc3)CO2)c(C)c1 (stereo not given) | 0.92%
COc1ccc(C2C(C(C)=O)=C(O)C(=O)N2CCc2c[nH]c3ccccc23)cc1 (stereo not given) | 3.37%
S=C1Nc2cc(Cl)ccc2Sc2ccccc21 | 0%

Structure (SMILES) | inhibition
O=C(Nc1cc(S(=O)(=O)N2CCOCC2)ccc1Cl)c1cc(=O)c2ccccc2o1 | 1.91%
C=C(C)C1CC=C(C)/C(=N/NC(=O)CCCNc2cccc(C)c2)C1 (stereo not given) | 0.96%
CCC(C)(C)NC(=O)/C=C/c1cc(OC)c(OC)c(S(=O)(=O)N2CCc3ccccc32)c1 | 9.06% (active)
O=C(CSc1nc(-c2ccco2)cc(C(F)(F)F)n1)NCc1cccs1 | 5.13%
CCOC(=O)c1cc2sccc2n1Cc1ccc(C#N)cc1 | 8.47% (active)
COC(=O)c1sc(NC(=O)c2csc3c2CCCC3)nc1C | 3.89%
Cc1ccc(-n2c(SCC(=O)N/N=C/C=C/c3ccccc3[N+](=O)[O-])nc3ccccc3c2=O)cc1 | 10.3% (active)
O=C(Nc1cccc(C(F)(F)F)c1)c1cnccn1 | 3.61%
COc1ccc(C(=O)COC(=O)c2ccc3ccccc3n2)cc1 | -0.53%
CCOC(=O)C1=C(C)N=c2s/c(=C\C(=O)OC)c(=O)n2C1c1ccc(OC)cc1 (stereo not given) | 2.7%
CC(=O)c1cc(-c2ccccc2)n(CC(=O)NC2CCCCC2)c1C | 1.07%
Cc1cc2ccccc2n1CCC(=O)O | -0.54%
CC(=O)N(CCCN(C)C)c1nc2ccc(C)cc2s1 | 3.5%
O=C(CCC(=O)c1cccs1)NCc1ccccc1 | 1.52%
CC(=O)NC1(c2ccc(F)cc2)CCN(C(=O)c2c(F)cccc2F)CC1 | -0.25%
CCC(=O)Nc1sc(C(=O)Nc2ccccc2)c(C)c1C(=O)OC | -0.53%
CCC1CCCCN1C(=O)CSc1nc(C)cc(C)n1 (stereo not given) | -1.36%
CCOC(=O)N1CCN(C(=O)c2cc3c(ccc4ccccc43)oc2=O)CC1 | 4.45%
CC(=O)Nc1ccc(S(=O)(=O)Nc2ccc(-c3ccc4nnc(C)n4n3)cc2)cc1 | 1.24%
C=CCn1c(CNC(=O)c2ccco2)nnc1SCC(=O)c1ccc(OC)cc1 | -1.14%
Cn1c(=O)c2cc(S(=O)(=O)NCCC(=O)Nc3ccc(F)cc3F)ccc2n(C)c1=O | 2.64%
Cc1cc(NS(=O)(=O)c2ccccc2)no1 | 1.83%
O=C(NCc1ccccc1)C1=C[C@H](C2CC2)C[C@H](OCc2ccc(CO)cc2)O1 | -0.5%
CCN(CC)Cc1nc2sc(C)c(C)c2c(=O)[nH]1 | 2.28%

Structure (SMILES) | inhibition
O=C(O)CSc1nnc(-c2ccc3c(c2)OCO3)n1-c1ccccc1 | 3.54%
Cc1ccc(-c2nn(-c3ccccc3)cc2/C=C/C(=O)Nc2cccc(S(N)(=O)=O)c2)cc1 | 4.87%
COC(=O)c1ccc(NC(=O)c2ccco2)cc1 | 0.13%
CCNc1nc(-c2cc3ccccc3o2)cs1 | 2.09%
O=C(CSc1cccc[n+]1[O-])c1ccc(-c2ccccc2)cc1 | 0.55%
Cc1cccc(C(=O)OCC(=O)Nc2sc3c(c2C#N)CCC3)c1 | 3.27%
CCCCN1C(=O)c2ccc(C(=O)Nc3ccc(S(=O)(=O)N(C)C)cc3)cc2C1=O | 3.73%
Cn1c(N)c(C(=O)COC(=O)c2ccccc2NCc2ccco2)c(=O)n(C)c1=O | 1.05%
Cc1cccc(NC(=S)N2CCCC(c3nc4ccccc4[nH]3)C2)c1 (stereo not given) | 1.53%
CCn1c(SCC(=O)N/N=C/C=C/c2ccccc2[N+](=O)[O-])nnc1-c1ccccc1 | 0.99%
Cc1cc(C)cc(NC(=O)CSCc2cnn(-c3ccccc3)c2-n2cccc2)c1 | 13.3% (active)
COC(=O)c1ccc(C(=O)OC)c(NC(=S)N2CCN(c3cc(Cl)ccc3C)CC2)c1 | 3.51%
Nc1nnc(SCC(=O)Nc2ccc3nc(SCC(=O)Nc4ccccc4)sc3c2)s1 | 9.31% (active)
CCCC(=O)n1nc(NCc2ccc(OC)cc2)nc1NCc1ccc(OC)cc1 | 6.99%
N#Cc1c(-c2ccc(F)cc2)nc(-c2ccccc2)[nH]c1=O | 1.19%
Fc1ccc(CSc2nnc(-c3cc4c(s3)-c3ccccc3CC4)o2)cc1 | 22.2% (active)
COC(=O)CSc1nc2c(c(C3CC=CCC3)c1C#N)CCC2 (stereo not given) | 8.53% (active)
Fc1ccc(-c2nnc(CSc3nnc(-c4ccc5c(c4)OCO5)o3)o2)cc1 | 3.54%
COC(=O)C1=C(C(=O)OC)C(c2cc([N+](=O)[O-])ccc2O)c2sc(=O)[nH]c2S1 (stereo not given) | -0.84%
N#Cc1ccc(-c2nc3cc(C#N)c(C#N)cc3nc2-c2ccccc2)cc1C#N | 1.25%
COc1cccc(CN2CCNC(=O)C2CC(=O)N(C)CCc2ccccn2)c1 (stereo not given) | 0.39%
CCC1C(=O)c2ccccc2N(C)C1=O (stereo not given) | 0.28%
O=C(c1nnc(-c2ccc(Cl)cc2)o1)C1CCCC1 | 2.68%
Cc1ccc2nc(COc3ccc(N(C)S(=O)(=O)c4ccccc4)cc3)cc(=O)n2c1 | 2.17%

Structure (SMILES) | inhibition
CSc1ncccc1C(=O)Nc1nc2ccc(F)cc2s1 | 2.36%
Cc1ccc(N2C(=O)C3CC3C2=O)cc1 (stereo not given) | 0%
O=C(NCCCNc1ccc([N+](=O)[O-])cc1Cl)c1ccccc1F | 1.43%
COCCn1c(C)cc(C(=O)COC(=O)/C=C/c2cccc(OC)c2)c1C | 8.25%
CCn1c(COc2ccccc2)nnc1SCC(=O)Nc1ccc2c(c1)OCCO2 | 9.4% (active)
Cc1ccc(C(=O)N/C(=C\c2ccco2)C(=O)N2CCSCC2)cc1C | -0.85%
CCCn1c(=O)c2c(C(F)(F)F)cc(-c3cccs3)nc2n(CCC)c1=O | 2.68%
Cc1c(N=Nc2ccc(N(C)C)cc2)c(=O)n(-c2ccccc2)n1C | 25.4% (active)
Cc1cc(C)nc(NS(=O)(=O)c2ccc(N/C=C\C(=O)c3cccs3)cc2)n1 | 3.54%
COc1ccc(-c2nc3cc([N+](=O)[O-])ccc3o2)cc1OC | 1.49%
CC(=O)NC(Cc1ccc(F)c(F)c1)C(=O)NC1CCN(C(=O)c2ccc(C)cc2)CC1 (stereo not given) | 0.5%
O=C(Cc1coc2ccc3ccccc3c12)NCc1cccs1 | 1.23%
O=C1c2cccc(OCC(=O)N3N=C(c4cccs4)CC3c3ccc(F)cc3)c2CCN1Cc1ccccc1 (stereo not given) | 9.86% (active)
Cc1cc(NC(=O)COC(=O)COc2ccc(Cl)cc2C)c([N+](=O)[O-])cc1C | 10.1% (active)
FC(F)(F)c1cccc(Cc2noc(CN3CCC(N4CCCCC4)CC3)n2)c1 | 0.6%
CCOC(=O)CC1C(=O)NCCN1C(=O)COc1ccc(Br)cc1C (stereo not given) | -0.4%
CCCCOC(=O)Nc1sc2nc(C)cc(C)c2c1-n1cccc1 | 9.53% (active)
N#Cc1c(C(F)(F)F)cc(-c2ccccc2)nc1SCC(=O)N1CCOCC1 | 0.78%
COc1ccc(C=Nc2cccc3ncccc23)cc1 | 0.48%
COC(=O)c1ccccc1Sc1c(/C=N/OCc2ccc(Cl)cc2)c(C(F)(F)F)nn1C | 8.63% (active)
O=C(CC(=O)N/N=C\c1ccc(F)cc1)NCCc1ccccc1 | 0.75%
Cc1ccc(-c2csc(N(Cc3ccco3)C(=O)c3cccs3)n2)cc1 | 8.42% (active)
Cc1cccc(CC(=O)Nc2c3c(nn2-c2cccc(Cl)c2)CS(=O)C3)c1 (stereo not given) | 9.78% (active)
